Screening results from PubChem.
TDP1 cell noCPT: qHTS for Inhibitors of human tyrosyl-DNA phosphodiesterase 1 (TDP1): qHTS in cells in absence of CPT. DT40 Tdp1-/- hTDP1 cells, no CPT, ATP luminescence, 48 h. Potency, µM (series often up to 46.2 µM), most hits filed as inhibitors. 15% of 420,000 active. AID 686978, 2013; further: nearly all actives have a fitted effect of over 55% in size
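Cells were dispensed at 400 per well, compounds added by pin tool, plates incubated ≥48 hr at 37 °C, then CellTiter-Glo added for 30 min at room temperature before luminescence reading. Line: DT40 Tdp1-/- complemented with hTDP1; camptothecin omitted.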
ClpP mod: qHTS Assay for Activators of ClpP | purified B. subtilis ClpP, FRET peptide cleavage, 20 min | Potency, µM (titrated, usually from 57.5 µM) | 1.9% of 340,000 active | AID 651965, 2013; active means well fitted falling curve with a large enough effect; inconclusive means small, poorly fitted or top-dose-only effect; inactive means no such curve, though single readings can be large or run the other way; further: the source files actives as falling curves though it sought activators and does not explain the sign; nearly all actives have a fitted effect of over 65% in size
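FRET quenching reversal measured ClpP activation: 10 microg/mL B. subtilis ClpP at pH 8 with the FRET-FV decapeptide, read at 430 nm after 320 nm excitation. The 20-min minus 0-min signal was scaled between DMSO/no-enzyme wells and ADEP (5.8 microM final).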
DT40 TDP1 CPT: qHTS for Inhibitors of human tyrosyl-DNA phosphodiesterase 1 (TDP1): qHTS in cells in presence of CPT; chicken DT40 Tdp1-/-;hTDP1 cells + 20 nM CPT, ATP luminescence, 48 h; Potency, µM (titrated, usually from 46.2 µM), usual class: inhibitors; 12% of 420,000 active; AID 686979, 2013; further: nearly all actives have a fitted effect of over 55% in size
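Chicken DT40 Tdp1-/- cells complemented with human TDP1, 400 cells/well, exposed to compounds plus 20 nM camptothecin for at least 48 h at 37 C; viability read as ATP content by CellTiter-Glo luminescence.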
TDP1 inh: qHTS Assay for Inhibitors of Tyrosyl-DNA Phosphodiesterase (TDP1); 0.28% of 350,000 active; recombinant TDP1, AlphaScreen DNA substrate cleavage; Tyrosyl-DNA phosphodiesterase 1 (Homo sapiens), Q9NUW8; Potency, µM (top dose mostly 130 µM), hits mostly inhibitors; further: nearly all actives have a fitted effect of over 40% in size
Target sequence (Q9NUW8 whole entry, looked up): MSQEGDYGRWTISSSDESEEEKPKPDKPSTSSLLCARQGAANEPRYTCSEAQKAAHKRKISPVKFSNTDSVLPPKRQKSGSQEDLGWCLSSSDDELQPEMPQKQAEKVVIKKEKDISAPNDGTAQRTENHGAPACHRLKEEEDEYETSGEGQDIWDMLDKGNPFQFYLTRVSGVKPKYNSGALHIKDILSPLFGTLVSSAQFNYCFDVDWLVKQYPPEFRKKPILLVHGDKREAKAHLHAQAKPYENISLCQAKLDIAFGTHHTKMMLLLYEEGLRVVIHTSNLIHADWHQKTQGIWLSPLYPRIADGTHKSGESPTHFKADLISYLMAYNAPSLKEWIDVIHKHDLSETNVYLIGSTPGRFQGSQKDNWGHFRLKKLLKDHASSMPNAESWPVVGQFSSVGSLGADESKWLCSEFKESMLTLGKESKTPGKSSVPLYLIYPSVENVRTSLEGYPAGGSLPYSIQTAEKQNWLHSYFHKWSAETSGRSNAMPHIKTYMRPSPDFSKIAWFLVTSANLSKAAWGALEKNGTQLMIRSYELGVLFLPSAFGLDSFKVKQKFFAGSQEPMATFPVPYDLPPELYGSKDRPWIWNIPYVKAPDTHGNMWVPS
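Here, a 5' biotin and 3' phosphotyrosine-FITC DNA oligonucleotide reports Tdp1 activity: intact substrate bridges AlphaScreen beads, while cleavage leaves a 3' phosphate and drops signal. All incubations at room temperature.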
Numbers stand for hits; 0 = inactive; ? = inconclusive; - = not tested or not shown; [ ] = remark or other dose. The list is not random: actives were taken first. Their share in the collection is about 17%. Unless noted, the call rests on the fitted dose curve; in most records, active means well fitted curve in the direction sought with a large enough effect; inconclusive means small, poorly fitted or top-dose-only effect, or another doubt; inactive means no such curve, though single readings can be large; an effect the other way counts as inactive or inconclusive.

SMILES | TDP1 cell noCPT | ClpP mod | DT40 TDP1 CPT | TDP1 inh
CCc1nc(CN2CCN(c3cc(C(F)(F)F)ccn3)CC2)c(C)[nH]1 | 16.4µM | 0 | 23.1µM | -
CCCCNC(=S)Nc1cccc2cnccc12 | 23µM | 0 | 13µM | 0
CCOc1ccc(OCCC(=O)Nc2ccc(N3CCOCC3)cc2N2CCOCC2)cc1 | 0 | 0 | 0 | -
COCCCNc1ncnc2c1nc1n2CCCC1 | 0 | 0 | 0 | -
COc1ccc(-n2c(SCc3nc(-c4ccc(C)cc4)no3)nnc2-c2ccncc2)cc1 | 0 | 0 | 0 | 0
CCc1ccccc1OCC(=O)Nc1cc(S(=O)(=O)N2CCOCC2)ccc1N1CCCCC1 | 7.3µM | - | 23µM | 0
CCCSc1nc2sc3c(c2c(=O)n1Cc1ccccc1)CC(C)(CC)OC3 (centres undefined) | 12µM | 0 | 18µM | 0[12.3 µM]
CCOC(=O)c1cccc(NC(=O)CCn2nc(C)c3c(C)n(-c4ccccc4)nc3c2=O)c1 | 0 | 0 | 0 | 0
Cc1ccc2oc(-c3cc(NC(=O)c4oc5ccccc5c4C)ccc3Cl)nc2c1 | 0 | ? | 0.016µM | 0[2.28 µM]
COc1ccc(-c2oc3ccccc3c2C#Cc2cncn2C)cc1 | 18µM | 0 | 16µM | 0
Cc1ccc(-c2nc3c(cnn3-c3ccccc3)c(=O)n2-c2cccc(Cl)c2)cc1 | 13µM | ? | 23µM | 0[12.3 µM]
Cc1cc(NC(=O)COn2nnc3ccc(S(C)(=O)=O)cc32)ccc1Br | 16µM | 0 | ? | 0
CN(C)c1ccc(/C=C/c2cc(N(C)C)nc3ccccc23)cc1 | 0.891µM | 0 | 1µM | -
CC1=NN(c2ccccc2)C(=O)C1C(=S)SC1CC(=O)NC1=O (centres undefined) | 29µM | 0 | ? | -
CCN(C(=O)c1cc2c(=O)[nH]c3ccc(C)cc3c2s1)c1cccc(C)c1 | 18µM | - | ? | 0
COC(=O)C1=C(C)N(CCCC(=O)O)C(=O)NC1c1ccccc1OS(=O)(=O)c1ccccc1[N+](=O)[O-] (centres undefined) | 0 | 0 | 0 | -
O=c1oc2ccc(C#CC3(O)CCCCC3)cc2cc1-n1cc(C2(O)CCCCC2)nn1 | 0 | 0 | 0 | 0
CCCCN(C)C(=O)Cn1c(SCC(=O)Nc2ccc(C)c(C)c2)nc2ccccc21 | 13µM | 0 | ? | 0
Cc1c(C(=O)N2CCOCC2)sc(NC(=O)CCl)c1C#N | 12µM | - | 13µM | 0[0.0935 µM]
Cc1[nH]nc2nc(SCC(=O)NC3CCCCC3)n(-c3ccc(Br)cc3)c(=N)c12 | 6.5µM | ? | 8.2µM | 0
COc1ccc(C(=O)Nc2cccc(-c3ccc4nncn4n3)c2)cc1 | 15µM | - | 15µM | 0
CCn1cc(S(=O)(=O)c2ccc(OC)cc2)c(=O)c2cc(F)c(N3CCC(C)CC3)cc21 | 26µM | ? | ? | 0
CCN1CCCC1CNC(=O)c1ccc2c(c1)N(Cc1cccc(Cl)c1)C(=O)c1ccccc1S2(=O)=O (centres undefined) | 0 | 0 | 0 | 0
O=C(NCCCN1CCOCC1)NC1CCCCC1 | ? | 0 | 0 | 0
Cc1ccc(NC(=S)N/N=C/c2c(Cl)cccc2Cl)c(C)c1 | 1.5µM | 0 | 1.3µM | 0
SMILES | TDP1 cell noCPT | ClpP mod | DT40 TDP1 CPT | TDP1 inh
Cc1cccc(N2CCN(C(=O)C3CCC(CNS(=O)(=O)c4ccc(Br)s4)CC3)CC2)c1C (centres undefined) | ? | 0 | ? | 0
O=C(/C=C/c1ccnc2ccccc12)c1cccs1 | 13µM | - | 4.6µM | 0
CCOC(=O)C1=CN(Cc2cccc(-c3cccnc3)c2)S(=O)(=O)N(C)C1C (centres undefined) | 13µM | 0 | ? | 0
COc1cccc(N2CCc3c(C)nc4ccc(Cl)cc4c32)c1 | 7.3µM | 0 | 10µM | -
NC(=NCCc1c[nH]c2ccccc12)NS(=O)(=O)c1ccc(F)cc1 | ? | 0 | ? | 0
CC1CC(C)CN(S(=O)(=O)N2CCC(C(=O)NCCc3ccccc3)CC2)C1 (centres undefined) | 0 | 0 | 0 | 0
CCc1ccccc1NC(=O)CN1CCN(C(=O)CNC(=O)c2ccccc2F)CC1 | 0 | 0 | 0 | 0
Cc1cc(CN2CCCCC2C(=O)Nc2ccc(Oc3cccnc3)cc2)oc1C (centres undefined) | ? | 0 | ? | 0
CC(C)C[C@H](NC(=O)OC(C)(C)C)C(=O)N/N=C/C1=Cc2ccccc2OC1C (some centres undefined) | ? | 28µM | ? | 0
Cc1nc2cc(NS(=O)(=O)c3ccccc3F)ccc2s1 | 0 | 0 | 0 | -
CC(C)(CO)CNC1CCCN(C2Cc3ccccc3C2)C1 (centres undefined) | 0 | - | 0 | -
Oc1ccc(/C=N/N2CCN(C3c4ccccc4-c4ccccc43)CC2)cc1O | 10.3µM | - | 8.2µM | 0
CC(C)(C)c1ccccc1OCCOCCN1CCCCCC1 | 15µM | - | ? | 0
O=C(NCc1c(Cl)cccc1Cl)c1[nH]c(C(F)(F)F)nc1-c1ccccc1 | 0 | 0 | 0 | -
COCCn1c(SCC(=O)NC(=O)Cc2ccccc2)nc2ccccc2c1=O | 0 | 0 | 0 | 0
CC(C)(C)CNC(=O)c1cccc2c1C(=O)c1ccc(N3CCCC3)cc1S2(=O)=O | 16µM | 0 | 21µM | 0
c1csc(CNc2ncnc3ccc(-c4ccoc4)cc23)c1 | 0 | - | ? | 0
Cc1cccc(NS(=O)(=O)c2ccc3[nH]c4c(c3c2)CCCCCC4)c1 | ? | 0 | 18µM | 0
COc1ccc(C(=O)Nc2ccccc2C)cc1S(=O)(=O)N1CCOCC1 | 0 | - | 0 | -
O=C(NC1CCCC1)C(c1ccncc1)N(Cc1ccccc1)C(=O)Cc1cccs1 (centres undefined) | 0 | 0 | 0 | 0
O=C(CN(c1cc(Cl)ccc1Cl)S(=O)(=O)c1ccccc1)N1CCOCC1 | 0 | 0 | 0 | 0
CCOc1ncccc1C(=O)Nc1ccc(Cl)c(S(=O)(=O)N2CCCC2)c1 | 21µM | 0 | 21µM | 0
Cc1ccc(/C=C2\SC(=S)N(CCC(=O)NNC(=O)c3cccnc3)C2=O)cc1 | 9.2µM | 0 | 16.4µM | 0
O=C(COc1ccc(C(=O)c2ccccc2)cc1)Nc1cccnc1 | 2.9µM | - | 5.2µM | ?
Cc1cc(C(O)c2ncc(-c3ccc(Oc4ccccc4)cc3)[nH]2)ccc1F (centres undefined) | ? | 0 | 18µM | -
SMILES | TDP1 cell noCPT | ClpP mod | DT40 TDP1 CPT | TDP1 inh
O=c1c(-c2cc(F)cc(F)c2)nc2cnc(N3CCOCC3)nc2n1CCc1ccccc1 | 0 | - | 0 | -
C[C@@H](c1ccccc1)N1C(=O)[C@H]2[C@H]3[C@H](O)[C@H](O)C/C(=N/NC(=O)OCc4ccccc4)[C@H]3CC[C@@H]2C1=O | - | - | - | 0[21 µM]
Cc1ccc(C2CC(c3cccs3)=NN2S(=O)(=O)c2ccc(C)cc2)cc1 (centres undefined) | 23µM | 0 | 21µM | 0
COc1cc2c(cc1[N+](=O)[O-])-c1ccc([N+](=O)[O-])cc1C2=NNC(N)=S | 7.3µM | 0 | ? | -
COc1ccccc1CNc1ncnc2c1nc1n2CCCC1 | 8.2µM | 0 | ? | 0
COCC(=O)N1CCc2nc(COc3ccccc3)c3c(c2C1)CO[C@@H](C)C3 | - | - | - | 0[12.3 µM]
